# Assay results: the supplement of paper PMC11732987, “Enantioselective OTUD7B fragment discovery through chemoproteomics screening and high-throughput optimisation” (Communications Chemistry, 2025)
# Unmarked numbers belong to inactive results.
# How the values were obtained:
# Experiment in all cases: log2 ratio of Biotin-Ahx-Ub-VS probe labelling (fragment/DMSO); higher = less target engagement (more negative = stronger competition), active = hit call of the paper (q ≤ 0.05, log2 ratio ≤ -1)
# Conditions in all cases: compound concentration: 200 uM; treatment time: 3 h
# [1] = target: T1, OTUD6B (UniProt Q8N6M0)
# T1 sequence (whole entry): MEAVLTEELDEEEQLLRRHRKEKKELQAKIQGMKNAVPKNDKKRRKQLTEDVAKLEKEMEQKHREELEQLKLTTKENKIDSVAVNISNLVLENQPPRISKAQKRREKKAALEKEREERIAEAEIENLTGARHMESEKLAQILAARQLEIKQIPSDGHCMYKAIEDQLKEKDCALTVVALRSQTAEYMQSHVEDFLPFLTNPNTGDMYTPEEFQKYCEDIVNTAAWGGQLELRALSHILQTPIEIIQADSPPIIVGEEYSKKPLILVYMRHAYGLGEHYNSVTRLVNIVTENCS
# Procedure, shortened: (§1)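 The table lists average log2 ratios of fragment over vehicle, from an unpaired t-test on global-median-normalised Spectronaut label-free quantities. Proteins with ≥2 unique peptides were used. Samples were HEK293T lysate (495 µg) treated in triplicate with fragment at 200 µM or vehicle for 3 h, then with Biotin-Ahx-Ub-VS (0.5 µM final) for 1 h, with labelled DUBs NeutrAvidin-enriched and run by diaPASEF LC-MS/MS.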
# [2] = target: T2, OTUD7B (UniProt Q6GQQ9)
# T2 sequence (whole entry): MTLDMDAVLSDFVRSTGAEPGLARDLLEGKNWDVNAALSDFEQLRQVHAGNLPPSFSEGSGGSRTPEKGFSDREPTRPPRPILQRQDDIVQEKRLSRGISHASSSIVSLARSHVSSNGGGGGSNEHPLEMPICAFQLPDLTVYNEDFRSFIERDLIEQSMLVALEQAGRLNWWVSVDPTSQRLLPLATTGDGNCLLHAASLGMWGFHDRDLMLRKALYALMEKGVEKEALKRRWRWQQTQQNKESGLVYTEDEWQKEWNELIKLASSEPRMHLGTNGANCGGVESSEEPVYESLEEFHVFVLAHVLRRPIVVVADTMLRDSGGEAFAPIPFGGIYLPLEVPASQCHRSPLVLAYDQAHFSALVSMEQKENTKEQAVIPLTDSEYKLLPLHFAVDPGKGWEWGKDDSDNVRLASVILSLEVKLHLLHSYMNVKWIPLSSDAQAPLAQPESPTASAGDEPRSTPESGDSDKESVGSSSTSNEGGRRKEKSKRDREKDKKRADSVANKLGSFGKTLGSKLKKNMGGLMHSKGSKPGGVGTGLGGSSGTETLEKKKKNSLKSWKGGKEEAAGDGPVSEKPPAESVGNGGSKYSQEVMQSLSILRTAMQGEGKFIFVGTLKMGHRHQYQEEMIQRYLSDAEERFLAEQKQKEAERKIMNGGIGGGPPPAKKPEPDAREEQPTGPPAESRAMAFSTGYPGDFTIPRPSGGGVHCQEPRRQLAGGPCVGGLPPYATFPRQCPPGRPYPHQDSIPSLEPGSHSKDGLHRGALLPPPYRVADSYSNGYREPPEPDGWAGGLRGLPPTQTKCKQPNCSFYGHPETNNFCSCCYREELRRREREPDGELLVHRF
# Procedure, shortened: as §1
# [3] = target: PRPF8 (UniProt Q6P2Q9)
# Procedure, shortened: as §1
# [4] = target: T3, PSMD7 (UniProt P51665)
# T3 sequence (whole entry): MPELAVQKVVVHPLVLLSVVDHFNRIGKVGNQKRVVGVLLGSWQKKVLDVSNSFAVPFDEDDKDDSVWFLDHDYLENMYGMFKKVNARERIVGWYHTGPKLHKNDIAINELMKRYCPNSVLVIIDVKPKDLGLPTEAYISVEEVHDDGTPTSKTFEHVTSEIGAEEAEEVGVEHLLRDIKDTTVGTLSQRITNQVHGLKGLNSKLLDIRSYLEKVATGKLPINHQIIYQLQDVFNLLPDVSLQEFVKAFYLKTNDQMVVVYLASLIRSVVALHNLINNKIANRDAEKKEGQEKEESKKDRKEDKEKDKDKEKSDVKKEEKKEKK
# Procedure, shortened: as §1
# [5] = target: UCHL1 (UniProt P09936)
# Sequence of UCHL1 (P09936 whole entry, looked up): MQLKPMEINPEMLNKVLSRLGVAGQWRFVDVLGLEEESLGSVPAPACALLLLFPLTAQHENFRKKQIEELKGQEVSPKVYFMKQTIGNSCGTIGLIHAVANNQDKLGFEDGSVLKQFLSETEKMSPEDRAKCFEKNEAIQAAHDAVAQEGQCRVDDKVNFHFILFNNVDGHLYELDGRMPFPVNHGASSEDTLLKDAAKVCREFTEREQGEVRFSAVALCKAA
# Procedure, shortened: as §1
# [6] = target: T4, UCHL3 (UniProt P15374)
# T4 sequence (whole entry): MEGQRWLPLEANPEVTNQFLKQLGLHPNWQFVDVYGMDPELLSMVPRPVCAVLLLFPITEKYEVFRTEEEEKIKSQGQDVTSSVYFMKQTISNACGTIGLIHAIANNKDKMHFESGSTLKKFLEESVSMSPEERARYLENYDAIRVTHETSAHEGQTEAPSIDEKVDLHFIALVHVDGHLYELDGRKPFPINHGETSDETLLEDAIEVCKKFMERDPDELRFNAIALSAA
# Procedure, shortened: as §1
# [7] = target: T5, UCHL5 (UniProt Q9Y5K5)
# T5 sequence (whole entry): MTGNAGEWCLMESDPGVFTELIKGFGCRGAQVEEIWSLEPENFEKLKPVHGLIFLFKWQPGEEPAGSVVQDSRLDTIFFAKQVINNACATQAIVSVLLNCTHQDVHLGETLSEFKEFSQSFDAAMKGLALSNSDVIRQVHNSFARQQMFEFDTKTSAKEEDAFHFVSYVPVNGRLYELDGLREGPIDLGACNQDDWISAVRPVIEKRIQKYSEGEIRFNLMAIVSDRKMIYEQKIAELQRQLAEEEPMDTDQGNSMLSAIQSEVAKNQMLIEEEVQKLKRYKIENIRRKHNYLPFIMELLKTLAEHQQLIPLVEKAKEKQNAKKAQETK
# Procedure, shortened: as §1
# [8] = target: USP10 (UniProt Q14694)
# Sequence of USP10 (Q14694 whole entry): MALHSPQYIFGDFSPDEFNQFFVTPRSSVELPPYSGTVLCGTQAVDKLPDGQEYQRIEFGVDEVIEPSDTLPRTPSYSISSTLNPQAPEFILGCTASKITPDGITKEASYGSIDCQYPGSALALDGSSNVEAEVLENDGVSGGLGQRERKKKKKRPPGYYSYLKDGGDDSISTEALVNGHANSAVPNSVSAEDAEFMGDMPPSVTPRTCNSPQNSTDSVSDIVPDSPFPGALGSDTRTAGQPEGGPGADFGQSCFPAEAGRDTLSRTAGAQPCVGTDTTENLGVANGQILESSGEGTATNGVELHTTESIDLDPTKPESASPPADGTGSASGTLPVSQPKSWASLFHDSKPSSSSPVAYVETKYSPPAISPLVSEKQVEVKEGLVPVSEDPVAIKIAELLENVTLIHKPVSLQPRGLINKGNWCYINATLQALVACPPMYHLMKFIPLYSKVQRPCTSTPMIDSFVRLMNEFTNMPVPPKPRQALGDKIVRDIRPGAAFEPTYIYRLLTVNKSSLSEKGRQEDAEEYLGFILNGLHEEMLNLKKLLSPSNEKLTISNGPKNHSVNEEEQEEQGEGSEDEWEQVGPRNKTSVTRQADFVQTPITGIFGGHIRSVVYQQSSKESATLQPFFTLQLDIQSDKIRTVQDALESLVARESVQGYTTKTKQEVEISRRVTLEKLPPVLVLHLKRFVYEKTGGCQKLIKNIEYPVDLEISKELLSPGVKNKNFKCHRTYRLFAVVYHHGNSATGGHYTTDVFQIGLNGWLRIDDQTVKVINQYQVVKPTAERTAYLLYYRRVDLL
# Procedure, shortened: as §1
# [9] = target: T6, USP15 (UniProt Q9Y4E8)
# T6 sequence (whole entry): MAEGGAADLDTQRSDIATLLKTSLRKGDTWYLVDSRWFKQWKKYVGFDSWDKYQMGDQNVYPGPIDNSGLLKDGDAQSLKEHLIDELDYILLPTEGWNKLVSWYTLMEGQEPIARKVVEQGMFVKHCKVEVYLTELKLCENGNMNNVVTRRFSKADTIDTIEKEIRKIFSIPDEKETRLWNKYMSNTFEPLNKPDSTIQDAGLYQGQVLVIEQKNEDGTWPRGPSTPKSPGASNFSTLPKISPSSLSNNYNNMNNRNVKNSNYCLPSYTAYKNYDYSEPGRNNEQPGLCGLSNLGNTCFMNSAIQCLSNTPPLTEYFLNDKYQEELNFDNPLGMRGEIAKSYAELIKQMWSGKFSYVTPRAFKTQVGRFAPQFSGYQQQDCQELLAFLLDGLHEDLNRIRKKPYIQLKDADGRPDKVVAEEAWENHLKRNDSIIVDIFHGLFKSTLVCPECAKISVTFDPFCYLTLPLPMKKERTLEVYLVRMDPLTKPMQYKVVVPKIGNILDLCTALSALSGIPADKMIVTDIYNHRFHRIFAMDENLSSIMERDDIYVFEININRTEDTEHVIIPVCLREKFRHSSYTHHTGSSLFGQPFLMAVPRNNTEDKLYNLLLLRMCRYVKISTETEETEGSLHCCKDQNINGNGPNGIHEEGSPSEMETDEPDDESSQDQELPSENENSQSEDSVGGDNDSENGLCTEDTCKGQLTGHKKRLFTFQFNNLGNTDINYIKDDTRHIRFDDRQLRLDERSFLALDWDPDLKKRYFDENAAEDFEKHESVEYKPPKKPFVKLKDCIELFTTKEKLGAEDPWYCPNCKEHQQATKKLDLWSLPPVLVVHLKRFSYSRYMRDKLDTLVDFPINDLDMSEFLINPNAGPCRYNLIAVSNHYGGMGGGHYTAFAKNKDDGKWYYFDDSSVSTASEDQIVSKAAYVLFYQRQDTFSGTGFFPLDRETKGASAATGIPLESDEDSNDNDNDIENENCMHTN
# Procedure, shortened: as §1
# [10] = target: USP16 (UniProt Q9Y5T5)
# Sequence of USP16 (Q9Y5T5 whole entry, looked up): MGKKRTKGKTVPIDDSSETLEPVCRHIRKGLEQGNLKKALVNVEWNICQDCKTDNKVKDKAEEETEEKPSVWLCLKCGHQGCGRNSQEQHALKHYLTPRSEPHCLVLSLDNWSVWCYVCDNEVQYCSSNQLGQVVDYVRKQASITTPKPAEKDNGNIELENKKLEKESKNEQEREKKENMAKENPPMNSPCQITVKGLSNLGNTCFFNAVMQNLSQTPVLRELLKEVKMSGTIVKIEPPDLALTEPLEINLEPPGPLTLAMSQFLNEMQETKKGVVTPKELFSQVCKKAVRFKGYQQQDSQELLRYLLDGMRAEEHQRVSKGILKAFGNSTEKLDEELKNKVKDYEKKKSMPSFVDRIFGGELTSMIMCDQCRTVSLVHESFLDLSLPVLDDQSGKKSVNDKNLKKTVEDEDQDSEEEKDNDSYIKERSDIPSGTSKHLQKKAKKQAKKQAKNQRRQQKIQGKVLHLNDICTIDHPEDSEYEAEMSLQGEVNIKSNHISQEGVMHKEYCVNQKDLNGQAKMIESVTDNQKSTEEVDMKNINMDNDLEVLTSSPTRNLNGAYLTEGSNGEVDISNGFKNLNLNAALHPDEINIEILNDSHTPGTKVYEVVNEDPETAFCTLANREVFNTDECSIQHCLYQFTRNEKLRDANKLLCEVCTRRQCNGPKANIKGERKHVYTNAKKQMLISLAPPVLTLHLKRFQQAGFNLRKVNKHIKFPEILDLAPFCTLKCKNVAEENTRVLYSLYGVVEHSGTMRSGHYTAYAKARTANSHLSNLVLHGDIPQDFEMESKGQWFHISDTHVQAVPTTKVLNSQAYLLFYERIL
# Procedure, shortened: as §1
smiles,measurement,setting,value
Cc1cccc(N(CCC#N)C(=O)CCl)c1C,log2 ratio of Biotin-Ahx-Ub-VS probe labelling,[1],0.027
same,log2 ratio of Biotin-Ahx-Ub-VS probe labelling,[2],-1.2 (active)
same,log2 ratio of Biotin-Ahx-Ub-VS probe labelling,[3],0.241
same,log2 ratio of Biotin-Ahx-Ub-VS probe labelling,[4],0.0381
same,log2 ratio of Biotin-Ahx-Ub-VS probe labelling,[5],-1.09 (active)
same,log2 ratio of Biotin-Ahx-Ub-VS probe labelling,[6],0.389
same,log2 ratio of Biotin-Ahx-Ub-VS probe labelling,[7],-0.0436
same,log2 ratio of Biotin-Ahx-Ub-VS probe labelling,[8],-0.0111
same,log2 ratio of Biotin-Ahx-Ub-VS probe labelling,[9],-0.0542
same,log2 ratio of Biotin-Ahx-Ub-VS probe labelling,[10],-0.0303
